Tat export inh = blocks Tat-dependent protein export in E. coli. AID 488895. hit rate 0.036% among 340,000. E. coli MC4100 TorA-mCherry Tat export, fluorescence. inhibition, % at 10 µM;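 active means mean replicate inhibition at least 50% and at least half of replicates individually reaching 50%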;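 further: exported cargo escapes ClpAP degradation while cytoplasmic cargo is degraded and loses fluorescence; 0% = median of neutral control wells and 100% = median of NaSCN control wells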
E coli growth-1 = reduces bacterial viability in AddAB counter-screen; E. coli V3065 growth, OD600 absorbance, 18 h; inhibition, % at 11.9 µM; hit rate 0.27% among 330,000;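 active means inhibition above the campaign's mean inhibition across all tested compounds plus 3 SD, cut at about 9.9% in these data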;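 further: uninfected addAB+ strain grown without phage in ampicillin broth; 0% = DMSO wells and 100% = ciprofloxacin 0.95 µg/ml wells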
E coli growth-2 = E. coli growth inhibition | Escherichia coli growth, OD600, 23 h; active compounds read low | AID 1053175 | hit rate 0.21% among 330,000 | OD600 absorbance (test concentration not listed);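 active means OD600 absorbance below the run mean of sample wells minus 3.6 SD, in any replicate, cut at about 0.56 in these data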
AddAB inh = less growth of phage-infected E. coli with AddAB | AID 435030 | hit rate 0.29% among 330,000 | inhibition, % at 11.9 µM | E. coli expressing H. pylori AddAB, absorbance growth; in the data active means inhibition above about 12%;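 further: 0% = vehicle wells of infected cells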
phage Ecoli inh = E. coli growth loss with phage present | growth absorbance | hit rate 0.26% among 360,000 | inhibition, % at 11.9 µM; in the data active means inhibition above about 11%
RecBCD conf = growth loss of phage-infected V66 E. coli, RecBCD confirmation screen; shares compounds with phage Ecoli inh; hit rate 45% among 890; inhibition, % at 11.9 µM; E. coli V66 + T4 2- phage, growth OD;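 active means mean inhibition over triplicates exceeding the hit threshold derived in the original primary screen, cut at about 11% in these data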
Ecoli viability = counter-screen for RecBCD inhibitors: inhibitors of bacterial viability; hit rate 29% among 890; shares compounds with phage Ecoli inh; inhibition, % at 11.9 µM; E. coli viability, absorbance (OD) growth; in the data active means inhibition above about 20%;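 further: E. coli strain V66 grown with compound alone and no phage infection; 0% = bacteria with DMSO vehicle only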
AddAB counter = growth loss of phage-infected AddAB E. coli, RecBCD counter-screen. shares compounds with phage Ecoli inh. E. coli expressing H. pylori AddAB + T4 phage, OD growth; gene 2 mutant T4, recBCD-deleted host. inhibition, % at 11.9 µM. hit rate 45% among 890. AID 651984;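 active means mean inhibition above the solvent-only control wells' mean plus 3 SD, cut at about 22% in these data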;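 further: higher means less bacterial growth from phage killing when AddAB is blocked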
* = called active by the depositor; / = no result shown; ! = not confirmed by another sample. Most compounds without a hit are left out; they make up all but 0.51% or so of the library.

SMILES | Tat export inh | E coli growth-1 | E coli growth-2 | AddAB inh | phage Ecoli inh | RecBCD conf | Ecoli viability | AddAB counter
CCC1OC(=O)C(C)C(OC2C[C@@](C)(OC)C(O)C(C)O2)C(C)C(O[C@@H]2OC(C)CC(N(C)C)C2O)[C@](C)(O)CC(C)C(=NOCOCCOC)C(C)C(O)[C@]1(C)O (some centres undefined) | 7 | 10.0* | / | 9 | 12* | 5 | 5 | 4
CCOc1cccc(C=NNC(=O)C(=O)Nc2cccc(C(F)(F)F)c2)c1O | / | / | / | / | 18* | 11* | 15 | 16
Cc1ccc(C(O)(C(=O)NNc2ccc3ccccc3n2)c2ccc(C)cc2)cc1 | -2 | 11*! | 0.69 | 10 | 13*! | 4 | 8 | 4
O=C(Nc1ccc(OC(F)F)cc1)Nc1cccc(C(F)(F)F)c1 | -33 | 13* | 0.53* | 11 | 12* | 11* | 12 | 10
CCCC(=O)Nc1cc(=O)n(C)c(=O)n1C | 4 | 1 | 0.67 | 2 | 53* | 1 | 1 | 0
O=c1ccn(C2OC(COS(=O)(=O)O)C(O)C2O)c(=O)[nH]1 (centres undefined) | / | / | 0.712 | / | / | / | / | /
Cc1ccc(C(=O)Nc2ccc3ccccc3n2)cc1 | -4 | -1 | 0.66 | 4 | 2 | / | / | /
CCN1/C(=C/c2ccc3cc(C)ccc3[n+]2CC)Sc2cc(C)c(C)cc21 | -8 | / | 0.25* | / | 12* | 10 | 9 | 27*
O=C(C[n+]1cccc(C=NO)c1)N(Cc1ccccc1)Cc1ccccc1 | / | / | 0.674 | / | / | / | / | /
CCc1noc(C)c1C(=O)OCC(=O)Nc1ccc2c(c1)OCO2 | -4 | -1 | 0.68 | 2 | 12* | 2 | 2 | -1
CC1CN(C(C)CO)C(=O)c2cccc(NS(=O)(=O)c3ccccc3)c2OC1CN(C)S(=O)(=O)c1ccccc1 (centres undefined) | / | / | 0.676 | / | / | / | / | /
Oc1ccc(/C=N/Nc2ccc(Cl)nn2)c(O)c1O | -3 | 3 | / | 2 | 11* | 3 | 2 | 21*
NC1=NCC(c2ccccc2)N1CCCCC1CCCCC1 (centres undefined) | / | / | 0.59 | / | / | / | / | /
Cn1cc(S(=O)(=O)N2CCC(C(N)=O)CC2)c(=O)n(C)c1=O | -2 | 1 | 0.72 | 1 | 94* | 0 | 1 | -2
Cc1nc2ccccc2cc1C(=O)NN=Cc1ccccc1[N+](=O)[O-] | / | / | 0.626 | / | / | / | / | /
Cn1nc(C(=O)NCC(=O)Nc2ccc(F)c(F)c2)ccc1=O | / | / | / | / | 11* | 0 | -1 | -3
CC1CCCC(C)N1N=Cc1ccccc1F (centres undefined) | / | / | 0.706 | / | / | / | / | /
Oc1ccc(Cl)cc1Sc1cc(Cl)ccc1O | -5 | / | / | / | 12* | 9 | 14 | 9
CCN(CC)c1ccc2cc(-c3nc4ccccc4[nH]3)c(=O)oc2c1 | 2 | 0 | 0.67 | 0 | / | / | / | /
O=C(Nc1ccc2[nH]ncc2c1)c1ccc(F)cc1 | -2 | 0 | 0.7 | 4 | 12* | -1 | -2 | -2
O=C(Nc1ccncc1)Nc1cccc(C(F)(F)F)c1 | 0 | 1 | 0.53 | 0 | 8 | / | / | /
COCCNC(=O)c1c(N)n(N=Cc2ccc(F)cc2)c2nc3ccccc3nc12 | / | / | 0.66 | / | / | / | / | /
C=CCc1cccc(/C=N/NC(=O)CCCNc2ccc(C)cc2)c1O | 8 | 2 | / | 0 | 12* | 1 | 3 | 5
O=C(NNC(=O)c1cc2ccccc2cc1O)NC1CCCCC1 | 2 | / | 0.73 | / | 13* | 9 | 9 | 5
COc1ccc(C=NNC(=O)c2c(Br)cnn2C)c2ccccc12 | / | / | 0.707 | / | / | / | / | /
SMILES | Tat export inh | E coli growth-1 | E coli growth-2 | AddAB inh | phage Ecoli inh | RecBCD conf | Ecoli viability | AddAB counter
Cc1onc(-c2ccccc2)c1C(=O)OCC(=O)Nc1ccccc1 | 2 | / | 0.69 | / | 3 | / | / | /
O=Nc1nc2ncccn2c1-c1ccccc1 | 4 | / | / | / | 15* | 8 | 16 | 95*
O=C(CCn1cnc(-c2ccccc2)c1-c1ccccc1)N/N=C/c1ccccc1O | 2 | 1 | / | 2 | 11* | 3 | 2 | 5
COc1ccc(NC(=O)C=Cc2c(Cl)nc3ccccn23)cc1 | / | / | 0.684 | / | / | / | / | /
O=c1cnnc(NN=Cc2c[nH]c3ccccc23)[nH]1 | / | / | 0.711 | / | / | / | / | /
O=C(N/N=C\C=C\c1ccc([N+](=O)[O-])o1)c1cccs1 | 23 | / | / | / | 98* | 105* | 107* | 104*
Cc1ccc(CN2CCN(N=Cc3ccc(C(=O)O)cc3)CC2)cc1 | / | / | 0.681 | / | / | / | / | /
CCC(C)C(C(=O)N1CCNCC1)n1cc(CCCCN)nn1 (centres undefined) | / | / | 0.658 | / | / | / | / | /
Cc1cc(Nc2ccccc2Cl)c2ccccc2n1 | -5 | 2 | 0.63 | 1 | 15* | 0 | -1 | 9
COc1cc([N+](=O)[O-])cc(C=NNC(=O)CSc2nnc(-c3ccccc3)n2C)c1O | / | / | 0.661 | / | / | / | / | /
COC(=O)C1=C(C(=O)OC)C2N(C)c3ccc(OC)cc3[C@@]23CC(C(=O)OC)N(C(=O)COCc2ccccc2)C3=N1 (some centres undefined) | / | / | 0.675 | / | / | / | / | /
Cc1c(C(=O)NNC(=O)c2ccccc2O)oc2ccccc12 | / | / | / | / | 13* | 6 | 8 | 8
CC(=NNC(=O)CNC(=O)C1COc2ccccc2O1)c1ccc(Cl)cc1 (centres undefined) | / | / | 0.66 | / | / | / | / | /
O=C(NN=Cc1ccco1)C(=O)Nc1cccc(C(F)(F)F)c1 | / | / | / | / | 2 | / | / | /
CCN(CC)c1ccc2cc(-c3nc4ccccc4n3C)c(=O)oc2c1 | 12 | 0 | 0.67 | 0 | 99* | 80* | 71* | 93*
C=CCON=C(C)c1c(O)c(CC)c(-c2ccccc2)n(-c2ccccc2)c1=O | / | / | 0.72 | / | / | / | / | /
O=C(NNC(=O)c1cc2ccccc2cc1O)Nc1ccc(F)cc1F | 1 | 8 | 0.71 | 12 | 11* | 2 | 5 | 2
O=C(O)c1cc(NN=Cc2ccc3c(c2)OCCO3)ccc1Cl | / | / | 0.678 | / | / | / | / | /
Oc1c(Br)cc(Br)cc1/C=N/Nc1ccc(Cl)nn1 | -5 | 1 | / | 0 | 0 | / | / | /
CN(C)C(=O)c1cc(Cl)ccc1Sc1cc(Cl)ccc1Cl | -2 | 3 | 0.67 | 4 | 1 | / | / | /
NC(=O)C1=CC(c2ccc(Br)cc2)CC(OCc2ccc(CO)cc2)O1 (centres undefined) | / | / | 0.703 | / | / | / | / | /
O=C(Nc1cccc([N+](=O)[O-])c1)c1ccc([N+](=O)[O-])o1 | / | / | / | / | 20* | 15* | 17 | 90*
Cc1cccc(NC(=O)COC(=O)c2c(-c3ccccc3)noc2C)c1 | / | / | / | / | 13* | -1 | -1 | -1
O=C(Nc1cccc([N+](=O)[O-])c1)c1ccncc1 | -7 | -2 | 0.7 | 5 | 4 | / | / | /
O=c1c(O)c(-c2cccs2)oc2ccc(Cl)cc12 | -5 | 8 | 0.63 | 7 | 14* | 3 | 5 | 8
